Screening results (PubChem)
mHTT CaM bind – mHTT-calmodulin interaction abrogation | 190,000 tested, 3.6% active | inhibition, % at 15 µM | P42858 | AlphaScreen His-mHTT/GST-CaM binding, luminescence
Target sequence (P42858 whole entry, looked up, change not shown): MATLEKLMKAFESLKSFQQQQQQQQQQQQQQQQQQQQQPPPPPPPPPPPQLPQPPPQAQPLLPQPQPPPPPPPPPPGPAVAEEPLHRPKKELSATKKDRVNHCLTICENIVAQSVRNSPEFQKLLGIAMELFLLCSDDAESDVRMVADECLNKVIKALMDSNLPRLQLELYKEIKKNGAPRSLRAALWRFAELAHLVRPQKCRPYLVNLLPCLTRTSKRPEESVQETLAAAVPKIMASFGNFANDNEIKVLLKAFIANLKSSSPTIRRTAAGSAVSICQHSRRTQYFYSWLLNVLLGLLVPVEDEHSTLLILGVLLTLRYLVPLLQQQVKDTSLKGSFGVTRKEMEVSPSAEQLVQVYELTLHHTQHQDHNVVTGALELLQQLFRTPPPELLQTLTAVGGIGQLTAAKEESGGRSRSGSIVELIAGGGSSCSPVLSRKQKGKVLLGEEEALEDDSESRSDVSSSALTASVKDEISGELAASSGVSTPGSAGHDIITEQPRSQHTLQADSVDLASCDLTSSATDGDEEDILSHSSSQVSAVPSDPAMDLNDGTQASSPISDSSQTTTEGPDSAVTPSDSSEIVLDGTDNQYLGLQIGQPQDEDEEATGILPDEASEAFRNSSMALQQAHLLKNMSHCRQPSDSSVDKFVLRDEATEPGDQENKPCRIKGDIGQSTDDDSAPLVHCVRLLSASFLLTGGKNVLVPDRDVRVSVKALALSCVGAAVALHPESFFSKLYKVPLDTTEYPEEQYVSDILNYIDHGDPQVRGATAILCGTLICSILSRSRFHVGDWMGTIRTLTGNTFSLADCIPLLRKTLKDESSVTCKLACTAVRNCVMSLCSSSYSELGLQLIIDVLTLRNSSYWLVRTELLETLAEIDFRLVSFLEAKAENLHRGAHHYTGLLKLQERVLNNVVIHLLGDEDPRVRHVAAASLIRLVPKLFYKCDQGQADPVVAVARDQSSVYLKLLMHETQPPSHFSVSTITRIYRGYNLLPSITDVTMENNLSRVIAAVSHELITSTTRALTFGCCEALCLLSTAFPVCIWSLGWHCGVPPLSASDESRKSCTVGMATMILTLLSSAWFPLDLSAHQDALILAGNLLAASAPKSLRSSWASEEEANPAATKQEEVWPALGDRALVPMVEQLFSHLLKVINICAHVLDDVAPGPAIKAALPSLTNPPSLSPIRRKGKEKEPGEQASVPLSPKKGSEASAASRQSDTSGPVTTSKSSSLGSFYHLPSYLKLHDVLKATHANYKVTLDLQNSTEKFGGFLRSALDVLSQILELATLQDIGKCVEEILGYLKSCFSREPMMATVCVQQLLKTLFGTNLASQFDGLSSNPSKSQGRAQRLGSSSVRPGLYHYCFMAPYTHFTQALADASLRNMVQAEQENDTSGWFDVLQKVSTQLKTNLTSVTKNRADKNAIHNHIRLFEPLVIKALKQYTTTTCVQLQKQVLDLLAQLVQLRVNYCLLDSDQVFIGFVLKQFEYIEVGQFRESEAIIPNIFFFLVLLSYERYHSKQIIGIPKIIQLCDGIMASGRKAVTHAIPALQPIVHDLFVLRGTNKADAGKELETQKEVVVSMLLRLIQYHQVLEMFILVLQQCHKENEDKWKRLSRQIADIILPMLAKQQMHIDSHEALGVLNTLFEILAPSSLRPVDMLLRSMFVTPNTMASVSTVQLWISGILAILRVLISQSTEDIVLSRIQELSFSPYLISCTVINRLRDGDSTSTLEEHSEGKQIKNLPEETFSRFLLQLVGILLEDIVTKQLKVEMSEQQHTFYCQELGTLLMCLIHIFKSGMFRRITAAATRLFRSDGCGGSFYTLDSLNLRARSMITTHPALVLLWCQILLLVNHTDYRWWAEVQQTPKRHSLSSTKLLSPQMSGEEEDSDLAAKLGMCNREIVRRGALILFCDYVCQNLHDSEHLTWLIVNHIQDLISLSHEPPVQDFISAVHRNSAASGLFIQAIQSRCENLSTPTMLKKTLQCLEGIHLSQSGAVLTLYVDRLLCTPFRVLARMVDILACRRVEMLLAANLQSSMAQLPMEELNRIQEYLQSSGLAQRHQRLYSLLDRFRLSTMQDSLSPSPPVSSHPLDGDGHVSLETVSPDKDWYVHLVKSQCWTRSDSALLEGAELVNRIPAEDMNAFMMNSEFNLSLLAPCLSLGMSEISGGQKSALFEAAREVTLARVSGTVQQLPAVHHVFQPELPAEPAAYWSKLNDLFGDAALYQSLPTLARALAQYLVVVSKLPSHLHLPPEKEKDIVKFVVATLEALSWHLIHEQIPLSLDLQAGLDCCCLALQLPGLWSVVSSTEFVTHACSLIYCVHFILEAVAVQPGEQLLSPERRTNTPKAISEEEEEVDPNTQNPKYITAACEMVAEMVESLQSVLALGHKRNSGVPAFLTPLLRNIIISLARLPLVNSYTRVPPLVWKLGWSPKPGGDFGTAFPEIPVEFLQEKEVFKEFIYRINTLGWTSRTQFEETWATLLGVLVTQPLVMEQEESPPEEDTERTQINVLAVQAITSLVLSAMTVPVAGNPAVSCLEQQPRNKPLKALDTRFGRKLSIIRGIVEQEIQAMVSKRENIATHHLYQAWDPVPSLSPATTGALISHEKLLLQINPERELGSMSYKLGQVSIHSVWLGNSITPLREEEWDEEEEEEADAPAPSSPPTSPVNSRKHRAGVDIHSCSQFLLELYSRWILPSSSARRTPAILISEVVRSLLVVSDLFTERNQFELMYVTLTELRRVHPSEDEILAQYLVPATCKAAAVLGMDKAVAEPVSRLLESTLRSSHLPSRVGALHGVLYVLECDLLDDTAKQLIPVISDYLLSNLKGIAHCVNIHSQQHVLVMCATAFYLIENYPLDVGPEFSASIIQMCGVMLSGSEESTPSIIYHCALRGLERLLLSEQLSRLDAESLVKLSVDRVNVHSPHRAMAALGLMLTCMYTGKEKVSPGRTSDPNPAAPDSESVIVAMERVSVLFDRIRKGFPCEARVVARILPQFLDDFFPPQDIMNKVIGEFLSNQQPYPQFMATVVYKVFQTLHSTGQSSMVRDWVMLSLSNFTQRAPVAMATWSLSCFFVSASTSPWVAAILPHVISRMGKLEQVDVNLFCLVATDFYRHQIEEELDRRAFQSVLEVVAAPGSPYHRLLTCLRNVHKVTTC
Pf apPOL block – Pf-apPOL DNA polymerase inhibition. Recombinant Pf-apPOL, molecular beacon fluorescence, 1.5 h. AID 1794808. 210,000 tested, 0.25% active. inhibition, % at 10 µM
Of the large screens only hits and unclear results are named; the others gave an inactive call; ! = not active in a repeat. Compounds with a hit are over-represented: about 3.5% of the library has one in this group of screens. Rule as the data show it: active = inhibition above about 50%; inactive = the rest.

CC(=O)Nc1ccc(S(=O)(=O)N2CCC(CN3CCCCCC3)CC2)cc1	none
CCNc1cc(N2CCCC(CCC(=O)Nc3ccc(OC)cc3OC)C2)ncn1 (centres undefined)	none
O=C(Cc1csc(NC(=O)c2cnccn2)n1)NCc1ccco1	none
Cc1nc2sccn2c(=O)c1NC(=O)c1ccccc1C(F)(F)F	none
COc1cccc(CNC(=O)C2CCN(c3nnc4ccc(C(F)(F)F)cn34)CC2)c1	none
Cc1nc2c(C(=O)NC3CC3)cnn2c(C)c1Cc1ccccc1Cl	mHTT CaM bind 58.0
COc1cccc(C2=NC(C)(C(C)C)NC(c3ccccc3O)C2)c1 (centres undefined)	mHTT CaM bind 70
Nc1c(C(=O)N2CCOCC2)sc2nc(-c3ccccc3)cc(-c3ccccc3)c12	mHTT CaM bind 52
CC(C)CCNC(=O)C1CCN(S(=O)(=O)N(CC(C)C)CC(C)C)CC1	none
CC1(C)CC(=O)C2=C(C1)Nc1ccc3ncccc3c1C2c1ccccn1 (centres undefined)	none
CCc1cc(-c2[nH]ncc2-c2ccccc2)c(O)cc1OC	mHTT CaM bind 100.0
Cc1ccc(N2CCN(C(=O)c3ccc(N4CCNC(c5ccccc5)C4)nc3)CC2)cc1 (centres undefined)	mHTT CaM bind 73
CC(C)(C)N1Cc2nnn(Cc3ccccc3)c2-c2cc(F)ccc2S1(=O)=O	none
O=C(c1ccc(Sc2cccc(Cl)c2)c([N+](=O)[O-])c1)N1CCN(c2ccccn2)CC1	none
CCOc1ccc2nc(N=C(N)N=C(C)c3ccccc3C(=O)O)nc(C)c2c1	none
O=C(Cc1nc(-c2ccccn2)n[nH]1)Nc1ccccc1	mHTT CaM bind 73
CCOc1ccc2c(C)nc(N=C(N)NC(=O)CC)nc2c1	none
COc1ccc(Cl)cc1NC(=O)CSc1nc(=O)n2cccc(C)c2n1	none
CC(C)C[C@@H](CSc1ccc(Br)cc1)N1CCN(CCc2ccccc2)CCC1=O	none
O=C(O)c1cc(N2C(=O)C3C4C=CC(C5CC45)C3C2=O)ccc1Cl (centres undefined)	Pf apPOL block 63
O=C(Nc1cccc(Br)c1)C1CC(=O)N(CCc2c[nH]c3ccc(F)cc23)C1 (centres undefined)	none
CCOc1ccccc1C(=O)N1CCCC1c1nc(-c2cccc(C)c2)no1 (centres undefined)	none
Nc1ccc2cc3ccc(N)cc3nc2c1	mHTT CaM bind 55 (no result: Pf apPOL block)
CC(=O)N1CCC2(CC1)N=C(c1cc(Cl)ccc1O)CC(c1ccc(C)cc1)N2 (centres undefined)	none
CCOC(=O)C1CCN(S(=O)(=O)c2ccc3[nH]c4c(c3c2)CCCCC4)CC1	mHTT CaM bind 71
COc1ccc(Cl)cc1N(CC(=O)NC1CCCCCC1)S(C)(=O)=O	none
COc1ccc(C=CC(=O)c2cc(C)ccc2O)c(OC)c1	mHTT CaM bind 67
C[C@H]1[C@@H]2C[C@H]([C@H]3CCCCN31)[C@H](OC(=O)NCc1ccc(Cl)cc1)C2	mHTT CaM bind 53
COc1ccc(CNC(=O)C2CC(=O)N(c3ccc4oc(C)nc4c3)C2)cc1OC (centres undefined)	none
CCC1=NN(C(=O)COc2ccc(Cl)c(C)c2)C(O)(C(F)(F)F)C1 (centres undefined)	mHTT CaM bind 94.0
O=C(Nc1ccc(N2CCCC2)cc1)c1ccccc1F	mHTT CaM bind 88
Cc1cccc(NC(=O)N2CCCC(CCC(=O)NCc3cc(F)cc(F)c3)C2)c1 (centres undefined)	none
Cc1nn(S(=O)(=O)c2ccccc2[N+](=O)[O-])c(C)c1Sc1ccccc1	none
Cc1cc(C2CCCN2C(=O)Nc2ccc(C)c(C)c2)no1 (centres undefined)	none
COCc1[nH]nc2c1C(c1ccc(OC)c(OC)c1)C(C#N)=C(N)O2 (centres undefined)	none
Cc1cc(C)c2nc(NC(=O)c3ccc(S(=O)(=O)N(C)C)cc3)sc2c1	none
O=C1C2C(c3ccccc3)CC=CC2[C@H](c2ccc(C(F)(F)F)cc2)N1Cc1ccccc1 (some centres undefined)	none
CCn1ccc2oc(C)c(C(=O)N3CCC(Cc4ccccc4)CC3)c2c1=O	mHTT CaM bind 93
COc1ccc(C2/C=C\C(c3ccc(OC)cc3)N(Cc3ccc(F)cc3)C(=O)C(=O)N2Cc2ccc(F)cc2)cc1 (centres undefined)	none
Cc1ccccc1-c1nc(C)c(C(=O)NC(C)C)s1	none
COc1ccc(C2CC(C3(C)CCCCC3)=NO2)cc1 (centres undefined)	none
O=C(c1ccc2c(c1)OCO2)N1CC(C(=O)N2CCCC2)C(c2ccc(F)cc2)C1 (centres undefined)	none
O=[N+]([O-])c1ccc2c(c1)OC1(CCCC1)O2	none
O=C(c1cccc(N2CCNC(c3ccccc3)C2)n1)N1CCN(c2ccc(F)cc2)CC1 (centres undefined)	mHTT CaM bind 51
Nc1c(Br)cc(Cl)c2c1C(=O)c1ccccc1C2=O	none
O=C1C2CCCCC2C(=O)N1CCCn1ccnc1 (centres undefined)	none
Cc1ccc(N2CC(C(=O)N(C)Cc3ccccc3)CC2=O)cc1Cl (centres undefined)	mHTT CaM bind 60.7
O=C(Nc1nnc2ccccn12)c1cccc(C(F)(F)F)c1	none
CCCC(=O)NC(c1cccs1)c1cc([N+](=O)[O-])c2cccnc2c1O (centres undefined)	mHTT CaM bind 100
O=C(c1cccc(F)c1)N1CCCC(c2ccnc(-c3ccc(F)cc3)n2)C1 (centres undefined)	mHTT CaM bind 53.6
Cc1c(C(=O)Nc2ccccn2)sc2nc(-c3ccccc3)cn12	none
N#CCCn1c2c(c3ccccc31)CCCC2	none
CN1C(=O)C2CCCCN2c2ccc(C(=O)NCc3ccccc3)cc21 (centres undefined)	none
COc1ccc(C2CC(=O)C3=C(C2)Nc2ccccc2NC3c2ccc(Cl)s2)cc1OC (centres undefined)	mHTT CaM bind 56
CCCCC[C@@H](C)N1C[C@H](COCc2ccccc2)Oc2cc(N3CCC[C@@H]3CO)ccc2S1(=O)=O	none
CCC(=O)N(C)CC(=O)N1N=C(c2ccccc2Cl)CC1c1ccccc1Cl (centres undefined)	mHTT CaM bind 59.7
Cc1cc(OCC(=O)Nc2ccc(Cl)cc2)nc(N2CCCCC2)n1	none
COc1ccc(N2CCN(C(=O)c3nc(-c4cccc(F)c4)n4c3CCCCC4)CC2)cc1	none
O=[N+]([O-])c1ccc(O)c(C=Nc2ccc(Br)cn2)c1	none
NC(=O)CSc1nc(SCC(N)=O)c2ccccc2n1	none
CC(=O)Nc1ccc(C)cc1S(=O)(=O)N1CCC(c2nc3ccncc3n2C(C)C)C1 (centres undefined)	none
CC(=O)Nc1cccc(N=Cc2cc(Cc3ccccc3)ccc2O)c1	mHTT CaM bind 95
O=C(Cc1ccc(F)cc1F)Nc1ccccc1	none
CCn1c(SC)nc2c(c1=O)C1(CCCCC1)Cc1ccccc1-2	none
COc1ccccc1CCC(=O)N1CCCn2nc(-c3ccc(C)cc3)cc2C1	none
CCOc1cc(-c2ccc(SC)cc2)cc(=O)c2c(C)oc(C)c12	mHTT CaM bind 70.0
c1cc2c(cc1CN1CCc3nc(Nc4ccc5c(c4)OCCO5)ncc3C1)OCCO2	mHTT CaM bind 70.8
COc1ccc(N2CCN(C(=O)c3ccc4c(c3)N(C)C(=O)C3CCCCN43)CC2)cc1 (centres undefined)	none
COc1cc(C2CC(=O)Nc3n[nH]c(C)c32)ccc1OCc1cccc(C)c1 (centres undefined)	none
NC(=O)Cc1nc(-c2ccccn2)n[nH]1	mHTT CaM bind 99
COc1ccc(Cl)cc1NC(=O)N1CCN(CCc2ccccc2)CC1	none (no result: mHTT CaM bind)
COc1ccc(C2/C=C\CN(C(=O)c3ccc(C)cc3)[C@@H](Cc3ccccc3)C(=O)N2Cc2ccc(F)cc2)cc1 (some centres undefined)	none
CCn1ccc2c(cc(C(=O)NCc3cccc(Br)c3)n2C)c1=O	none
